According to PubChem BioAssay AID1362 (SRMLSC, 2008):
Among all 190,000 compounds or so, about 4,000 (2.1%) were called active. Rule as the data show it: active = inhibition above about 58%; inactive = the rest, inconclusive results apart; tested in S. cerevisiae. What follows is part of a selection rich in actives, with near analogues and random picks from the rest.

Assay: growth inhibition of WT strain, primary screen, mitochondrial fusion inhibitor project, WT and mutant strains, chemical genetic (AID 1362)
Settings: mitochondrial fusion phenotypic screen, at 10 µM
[1] = WT strain, growth inhibition, stronger effect = higher value

Row | Structure (SMILES) | inhibition [1] | inhibition (mutant strain inhibition) [%]
1 | CC(=O)c1ccc(NC(=O)C(C)NCc2ccc(Cl)cc2)cc1 (stereo not given) | 26.3% (inactive) | -21.6
2 | O=C(c1ccccc1)c1ccc2nc(N3CCCCC3)c3nncn3c2c1 | 60.2% (active) | 50.8
3 | Cc1cc(=O)oc(C)c1C(=O)NCCN(C)Cc1ccccc1 | -0.58% (inactive) | 11.8
4 | O=C(Nc1nnc(-c2ccccc2)o1)c1cc(-c2cccs2)nc2ccccc12 | 70.4% (active) | 64.4
5 | O=C1CN(C(=O)COC(=O)c2cnc(Cl)c(Cl)c2)c2ccccc2N1 | -3.97% (inactive) | -29.4
6 | Cc1ccc(CN(Cc2cccnc2)C(=S)Nc2cccc(Cl)c2C)cc1 | 73.9% (active) | 36.3
7 | CC(C)(C)OC(=O)N/N=C/c1cn(-c2ccccc2)nc1-c1cccnc1 | -8.33% (inactive) | -1.71
8 | OCCC#Cc1ccc(CN2CCN(Cc3ccsc3)C(CCO)C2)cc1 (stereo not given) | 2.66% (inactive) | -0.56
9 | CC(C)(C)NC(=O)c1ccc(Cn2cc(C(F)(F)F)ccc2=O)cc1 | 3.12% (inactive) | 11.4
10 | CC1CC2=C(CC1/C=N/NC(N)=S)C(C)(C)CCC2 (stereo not given) | 67.3% (active) | 64.1
11 | c1ccc2c(NCC3CCCO3)nc(-c3ccncc3)nc2c1 (stereo not given) | -20% (inactive) | -11
12 | N#Cc1cccc(Nc2c3c(nc4ccccc24)CCCC3)c1 | -0.59% (inactive) | 6.35
13 | Clc1ccccc1SCc1nc2ccccc2[nH]1 | 39.4% (inactive) | 35.4
14 | COc1ccc(Cn2c(-c3ccc(Cl)cc3)c[n+]3ccccc23)cc1 | 65.1% (active) | 49.9
15 | CCOC(=O)Cc1csc(NC(=O)CSc2ccc(Br)cc2)n1 | 31.2% (inactive) | 25.6
16 | COc1cccc(C(=O)N2CCCC(CCC(=O)NCc3ccc(F)c(F)c3)C2)c1 (stereo not given) | -18.6% (inactive) | 0.91
17 | CC1=NNC(=O)C1CCC(=O)N/N=C\c1ccc(Cl)c(Cl)c1 (stereo not given) | -6.04% (inactive) | 2.78
18 | CCOC(=O)c1cnc(-n2nc(C)cc2C)nc1NNc1cc(C)nc(-c2ccccc2)n1 | 62.1% (active) | -11.2
19 | NS(=O)(=O)c1cccc(NC(=O)CSc2nc3ccccc3n2-c2ccccc2)c1 | -7.39% (inactive) | 1
20 | CCn1nccc1C(=O)Nc1ccc(Cl)c(Cl)c1 | 27.7% (inactive) | 28.1
21 | C/C(=N\NC(=S)NC(C)C)c1ccc(C(C)(C)C)cc1 | 70.2% (active) | 59
22 | Cc1c(C(=O)N2CCCc3ccccc32)sc2nc(-c3ccccc3)cn12 | 9.55% (inactive) | 9.04

Row | Structure (SMILES) | inhibition [1] | inhibition (mutant strain inhibition) [%]
23 | CCC(C(=O)OCC(=O)Nc1ccc(C(=O)Nc2ccc(OC)cc2)cc1)c1ccccc1 (stereo not given) | 12.9% (inactive) | -13.4
24 | CC(=O)Nc1cccc(-c2cnc3ccccc3n2)c1 | 13.3% (inactive) | 9.81
25 | Cc1c(C(=O)N2CCOCC2)[nH]c2ccc(OCc3ccccc3)cc12 | 14.8% (inactive) | 11.7
26 | O=S(=O)(NCc1ccccc1)c1ccc(S(=O)(=O)N2CCCC2)cc1 | 5.86% (inactive) | -0.28
27 | Cc1ccccc1-c1n[nH]c(=S)n1C | -5.68% (inactive) | 4.36
28 | S=C(c1ccc(-c2ccccc2)o1)N1CCCCC1 | 43.1% (inactive) | 35.3
29 | CCC(=O)c1ccc(N2CCN(C(=O)c3cc([N+](=O)[O-])ccc3F)CC2)c(F)c1 | 10.4% (inactive) | 5.39
30 | O=C1c2ccccc2S(=O)(=O)N1CC(O)Cn1c2ccccc2c2ccccc21 (stereo not given) | 84.5% (active) | 45.8
31 | COc1cccc(-c2nc3cc(C)ccc3o2)c1 | 26.9% (inactive) | 17.7
32 | O=C(CCn1ccc([N+](=O)[O-])n1)Nc1nccs1 | -14.4% (inactive) | 2.54
33 | Cc1nn(CCOc2ccc(Br)cc2)c(C)c1[N+](=O)[O-] | 3.38% (inactive) | -3.33
34 | O=C(NCc1ccccn1)Nc1ccc(F)cc1 | -29.6% (inactive) | -0.93
35 | CC(=O)c1cnc(-c2ccccc2)s1 | 3.8% (inactive) | -4.54
36 | Cc1nc2ccccc2c2oc(C(=O)NCC3CCCO3)cc12 (stereo not given) | 1.66% (inactive) | -8.79
37 | CCOc1cc(CNn2c(C)nnc2SCC(=O)NC(C)(C)C)ccc1OCC(=O)NC(C)(C)C | -19.6% (inactive) | 0.2
38 | COc1ccc(-c2nn(-c3ccccc3)cc2C(=O)Nc2nccs2)cc1OC | 26.6% (inactive) | -2.08
39 | O=C(c1ccc2c(c1)OCO2)N1CCN(C(=O)c2ccco2)CC1 | -13.2% (inactive) | -33.3
40 | CC(O)CNCCOc1cccc(Oc2ccccc2)c1 (stereo not given) | -0.49% (inactive) | 17.6
41 | COc1ccc(NC(C)=O)cc1NC(=O)CN1CCN(c2ccccn2)CC1 | -13.6% (inactive) | -9.7
42 | Cc1[nH]c2ccccc2c1/C=C(/C#N)C(=O)NC(C)C | -14% (inactive) | -5.17
43 | CC1(C)CC(=O)c2cnc3nc4ccccc4n3c2C1 | 16.6% (inactive) | -7.45
44 | COCCN(CCOC)S(=O)(=O)c1ccc(/C(O)=C(\C#N)c2nc3ccccc3[nH]2)cc1 | -0.78% (inactive) | -1.8

Row | Structure (SMILES) | inhibition [1] | inhibition (mutant strain inhibition) [%]
45 | CC(CC(=O)O)C(=O)c1ccc(Cl)c([N+](=O)[O-])c1 (stereo not given) | -16.5% (inactive) | -4.59
46 | Cc1ccc(C)c(Cn2cnc3c(oc4ccccc43)c2=O)c1 | -1.67% (inactive) | -14.3
47 | NC(=O)c1ccc(NC(=O)COC(=O)C(Cc2ccccc2)NC(=O)c2ccccc2)cc1 (stereo not given) | -21.4% (inactive) | -11.6
48 | CCn1c(-c2ccncc2)n[nH]c1=S | 5.96% (inactive) | 13.5
49 | CCCCCCCC1(C)NC(=O)N(CC(=O)Nc2cc(C)on2)C1=O (stereo not given) | 3.19% (inactive) | -21
50 | C/C(=N/NC(=O)c1ccc(Br)o1)c1ccc(C)o1 | -7.01% (inactive) | -8.07
51 | CCOC(=O)C(C)Sc1nc2ccccc2c(=O)n1CC1CCCCC1 (stereo not given) | 21.8% (inactive) | -3.67
52 | O=C(Nc1ccc(F)cc1)N1CCN(c2ccc(F)cc2)CC1 | -9.94% (inactive) | -0.68
53 | CC(=O)Oc1ccccc1C1=NN(C(C)=O)C(c2ccccc2)C1 (stereo not given) | -8.11% (inactive) | 7.28
54 | CCc1cc(-c2n[nH]c(=S)n2CC(C)C)cs1 | 66.2% (active) | -0.18
55 | COc1cccc(C2c3[nH]c4ccccc4c3CCN2Cc2cccc(C)n2)c1 (stereo not given) | 40.2% (inactive) | 33.8
56 | O=C(Cn1c(N2CCN(C/C=C/c3ccccc3)CC2)nc2ccccc21)c1ccccc1 | 45.1% (inactive) | 41.5
57 | CC(C)C(=O)NCc1cc(-c2ccc(Cl)cc2)no1 | 1.64% (inactive) | -1.57
58 | O=C(C1CC1)N1CCN=C1SCc1ccc(Cl)cc1 | 22.2% (inactive) | 20.3
59 | Cc1ccc(C(=O)OC2CCCN(C)C2)cc1 (stereo not given) | -13.6% (inactive) | -3.26
60 | O=C(COc1ccc(Cl)cc1)N1CCN(c2cccc(C(F)(F)F)c2)CC1 | 59.2% (active) | 27.3
61 | COc1ccc2c(c1)CCc1c(C(=O)Nc3c(C)n(C)n(-c4ccccc4)c3=O)noc1-2 | -9.3% (inactive) | -13
62 | Cn1nnnc1-c1cc(Cl)cc(Cl)c1 | 0.51% (inactive) | 21.3
63 | CCOC(=O)c1ccccc1NS(=O)(=O)c1ccc(OC)cc1 | 38% (inactive) | 30.7
64 | CSc1cc(C)[nH]c(=O)n1 | -8.71% (inactive) | -7.11
65 | CCc1ccccc1NC(=O)/C(=C/c1ccccc1)c1ccccc1 | 64.8% (active) | 9.35
66 | Cc1cnc(C(=O)OCC(=O)NCCCc2ccccc2)cn1 | 14.9% (inactive) | 3.19

Row | Structure (SMILES) | inhibition [1] | inhibition (mutant strain inhibition) [%]
67 | COCCOCCn1cnc2ccccc21 | -10.3% (inactive) | -7.09
68 | Cc1ccc(C2C3=C(Nc4[nH]n(-c5ccccc5)c(=O)c42)c2ccccc2C3=O)cc1 (stereo not given) | -0.51% (inactive) | -6.48
69 | C/C(=N/Nc1ccc(Cl)cc1)c1cnnc(-c2ccccc2)n1 | 9.51% (inactive) | 20.8
70 | OCCCC1CCCCN1Cc1nc(Cc2ccccc2Cl)no1 (stereo not given) | -11.6% (inactive) | -5.21
71 | Cc1ccc(NC(=O)c2csc3c2CCCC3)cc1 | 11.5% (inactive) | 21.5
72 | CC(=O)Nc1ccc(CN2CCN(Cc3ccc(F)c(F)c3)C(CCO)C2)cc1 (stereo not given) | 1.99% (inactive) | 5.61
73 | CCc1ccc(-c2nn(-c3ccccc3)cc2CSC(=N)N)cc1 | 90.2% (active) | 35.6
74 | O=C1COc2ccc(NC(=O)N3CCN(c4ccc(F)cc4)CC3)cc2N1 | 74.7% (active) | 0.98
75 | O=C(Nc1cccc(F)c1)N1C2CCC1CC(O)(c1cccnc1)C2 (stereo not given) | -6.02% (inactive) | -8.29
76 | CCCOc1ccc(C(=O)C(CCC(CNCC)C(=O)c2ccc(OCCC)cc2)CNCC)cc1 (stereo not given) | 72.9% (active) | 35.9
77 | Cc1ccc(SCCC(=O)OCC(=O)Nc2ncc(Cl)cc2Cl)cc1 | 2.29% (inactive) | 2.8
78 | CC(C)CCn1c(CN(C)Cc2ccccc2)nc2c1c(=O)n(C)c(=O)n2C | 1.88% (inactive) | 1.47
79 | O=c1c2ccccc2nc2n1C1(CCCCC1)Cc1ccccc1-2 | 61.2% (active) | 9.31
80 | CCCN(CC(=O)Nc1ccc(OC)c(OC)c1)CC(=O)Nc1ccc(F)c(F)c1F | 4.56% (inactive) | 28.4
81 | CN(C)c1ccc(C=NCCc2ccc(S(N)(=O)=O)cc2)cc1 | -3.5% (inactive) | -12.7
82 | O=Cc1cn(Cc2ccccc2)nc1-c1cccnc1 | -22.6% (inactive) | 3.85
83 | CS(=O)(=O)N(CC(=O)NC1CCCC1)Cc1ccc(F)cc1 | 1.23% (inactive) | -0.09
84 | CCCSc1nc(NCc2ccco2)c2c3c(sc2n1)COC(C)(CC)C3 (stereo not given) | 58.6% (active) | 41.2
85 | COc1cccc(NC(=S)N(CCc2c(C)[nH]c3ccccc23)Cc2ccco2)c1 | 63.2% (active) | -12.2
